Measured values taken from ChEMBL document CHEMBL3988442, “University of Dundee, Small-Polar-MMV Screening Library” (2021).
Hit rate of the full screen: of about 48,000 compounds, about 13,000 (27%) showed an effect of 50% or more. This is one part of the list.

test system: Wolbachia pipientis; assay: Anti-Wolbachia Cell-Based Screen; assay type: functional; parameters: scale not given: in the data most compounds retested in dose-response had high values; conditions: 5 µM

| SMILES | Percent Effect [%] |
| --- | --- |
| Cc1ccc(-c2nc(CNc3ccc(C(N)=O)c(C)c3)cs2)o1 | 16.54 |
| CCc1nc(C2CCCN2Cc2nc(Cc3ccccc3)no2)no1 (configuration not stated) | -2.634 |
| O=C(O)C(F)(F)F.O=C(c1ccccc1)N1C[C@@H]2CCCO[C@@H]2[C@H](N2CCOCC2)C1 | -6.046 |
| O=C(NCC1CCCO1)c1nc2c(s1)CCCN2c1ncccn1 (configuration not stated) | 95.9 |
| CCOC(=O)CC(C)Nc1nc(C2CCCC2)nc2c1cnn2C (configuration not stated) | -2.112 |
| CC(CCc1ccccc1)CC(=O)NC1CCN(CC(N)=O)CC1 (configuration not stated) | -10.07 |
| CCOC(=O)c1ccc(NC(=O)c2c(O)nc3c(c2O)CCCC3)cc1 | 115.5 |
| CCOC(=O)[C@]12CCCN(Cc3cccs3)C[C@H]1CN(CC(C)C)C2.O=C(O)C(F)(F)F.O=C(O)C(F)(F)F | 98.32 |
| CC(Cc1cccc(F)c1)C(=O)NS(=O)(=O)c1ccc(F)cc1 (configuration not stated) | -6.109 |
| Cc1cc(C)nc(N2CCC(OCCN3CCCCC3)C2)n1 (configuration not stated) | 5.961 |
| C=C(C)COc1ccccc1CN1CCC(NC(C)=O)CC1 | 100.9 |
| CCC[C@@H]1CN(C(=O)c2cc3ccccc3s2)C[C@H]1NS(C)(=O)=O | -8.95 |
| CCn1cnnc1CCNCc1c[nH]nc1-c1ccc(F)cc1 | -1.595 |
| Cc1nc(-c2ccc(C(=O)O)cc2)cc(C2CCN(C(C)C)CC2)n1 | 130.3 |
| Cc1cccc(CNC(Cn2cncn2)c2ccccc2)c1C (configuration not stated) | -43.08 |
| Cc1nn(C)c(C)c1C1COCCN1C(=O)CCc1ccccc1 (configuration not stated) | 95.59 |
| CCNC(=O)CN1CCN(c2ccnc3c(F)ccc(F)c23)CC1 | 11.86 |
| Cc1nccn1C1CCCN(C(=O)c2cc(O)nc3ccccc23)C1 (configuration not stated) | -15.61 |
| Cc1ccc(N2CCCC(NCc3ccsc3)C2)nn1 (configuration not stated) | -6.53 |
| Cc1cnc(NCC(C)(C)N2CCCCC2)nc1 | 1.17 |
| O=C(O)C(F)(F)F.O=C(O)C(F)(F)F.c1cncc(COCc2nnc3n2CCN(Cc2ccsc2)C3)c1 | -0.7002 |
| Cc1nnc2n1CCN(CC(=O)NC(C)c1cccc3ccccc13)C2 (configuration not stated) | -6.251 |
| CN(C)Cc1noc2c1CN(Cc1ccc[nH]1)CC2 | 98.7 |

| SMILES | Percent Effect [%] |
| --- | --- |
| Cc1oncc1C(=O)N1CCC2(C1)CN(c1cccnc1)C(=O)CN2C (configuration not stated) | -7.65 |
| CC1(C(=O)N2CCOCC2)CN(Cc2ccccn2)CCO1 (configuration not stated) | -10.18 |
| Cc1ccccc1CN1CCC2(COCc3cnc(N(C)C)nc32)C1.O=C(O)C(F)(F)F (configuration not stated) | -3.264 |
| Cc1nc2c(c(N(C)Cc3ccccc3-n3cccn3)n1)CCNCC2 | 14.94 |
| Cc1cc(C)cc(CNCCS(=O)(=O)N2CCOCC2)c1 | -11.28 |
| CCOc1ccc(Cl)c(C(=O)N2CCN(C(=O)OC)CC2)n1 | 106.5 |
| COc1cc(C)sc1C(=O)NCCC(=O)N(C)c1ccccc1 | -9.675 |
| CCNc1ncc(CN2C[C@@H](CN3CCC(CO)CC3)[C@@H](CO)C2)cn1 | 12.05 |
| COc1ccc(OC)c(C(=O)N2CCC(Nc3cccnc3)CC2)c1 | 94.46 |
| CC(=O)c1cc(C(=O)NC2(c3ccccc3)CCC2)n(C)c1 | -2.692 |
| Cn1nc(CN2CCCC2)c2c1CN(C(=O)c1cnccn1)CC2 | -11.87 |
| Cn1cnnc1CN1CCC2(CCCN(C3CCCC3)C2=O)C1 (configuration not stated) | 103.4 |
| COCCOc1ccc(-c2noc([C@@H]3CCCN3C3CCC3)n2)cn1 | -15.03 |
| Cc1cccc(C2(C(=O)NCC(C)CN3CCCC3=O)CC2)c1 (configuration not stated) | -2.528 |
| Cc1nnc(SCCCNC(=O)Nc2ccc3c(c2)OCO3)s1 | 7.014 |
| Cc1ccccc1CCCN(Cc1ccccn1)S(C)(=O)=O | 19.14 |
| CCOc1ccc(CCCC(=O)N2CCC(C(=O)NC)C2)cc1C (configuration not stated) | 83.39 |
| O=C(C1CCC1)N1CCCC(c2ccnc(Nc3cnccn3)n2)C1 (configuration not stated) | 48.97 |
| Cl.Cl.Cn1cc(C(=O)NCc2cncc3c2CCN(c2ccccn2)C3)cn1 | 91.67 |
| Cc1ccnc(NC(=O)c2ccc(Cl)o2)c1 | -0.2777 |
| Cc1ccc(C2CSCCN2C(=O)C2=CCCC2)o1 (configuration not stated) | -12.79 |
| COCCN1C[C@H]2CC[C@@H]1CN(CC(=O)Nc1ccn(C)n1)C2 | 0.2654 |
| CC(=O)Nc1nc(C2CCN(CC(N)=O)CC2)cs1 | -6.255 |

| SMILES | Percent Effect [%] |
| --- | --- |
| Cc1ccc(S(=O)(=O)NC(=O)c2cc(S(C)(=O)=O)ccc2C)s1 | 12.42 |
| Cn1cc(CN2CCCC(CCc3ccc(F)c(F)c3)C2)cn1 (configuration not stated) | -4.852 |
| Cc1nc(C)n(CC2CCCN(CCOc3ccccc3C#N)C2)n1 (configuration not stated) | 99.48 |
| CC(=O)N1C[C@H](NS(=O)(=O)N2CCCC2)[C@@H](c2ccc(C)o2)C1 | -3.445 |
| CNC(=O)Cc1ccc(-n2ccnc2-c2cccc(C(=O)O)c2)cc1 | -25.18 |
| O=C(CCNc1ccc(Cl)cn1)NCc1ccncc1 | -15.58 |
| CN(CC(=O)N1CCCC1c1noc(C2CC2)n1)C1CC1 (configuration not stated) | -4.612 |
| Cn1cc(C2CC(=O)NC23CCN(C(=O)NC2CC2)CC3)cn1 (configuration not stated) | 102 |
| Cc1csc(CNC(=O)NCCc2ccc3c(c2)OCCO3)n1 | -0.3298 |
| CC(C)(C)OCCN1CCCC1c1nc(Cc2ccc(F)cc2)no1 (configuration not stated) | 28.24 |
| CCN1C[C@H]2CCN(C(=O)NC3CCCC3)CC[C@H]2S1(=O)=O | 7.84 |
| CC(C)c1ccc(OCCC(=O)N(C)C)cc1 | 6.13 |
| CN(C)C[C@H]1OC[C@@H]2CCN(C(=O)NCc3cccc(F)c3)C[C@@H]21 | 12.45 |
| CCN(Cc1cc(F)c(OC)c(Cl)c1)Cc1nc(COC)no1 | -30.92 |
| CC1c2ncc(Cn3cccn3)n2CCN1c1ncccn1.O=C(O)C(F)(F)F (configuration not stated) | 86.74 |
| CNC(=O)c1ccc(S(=O)(=O)NCCc2ccccn2)cc1 | -1.31 |
| FC(F)(F)C1CN(c2nc(-c3ccccc3)no2)CCO1 (configuration not stated) | 1.85 |
| CNc1ncccc1C(=O)N1CCCC2(CCN(C)CC2)CC1 | -1.008 |
| Cn1cc(C(=O)O)c(-c2ccc(F)cc2F)n1 | -6.689 |
| Cc1nn(C)c(N(C)C)c1CNC(C)COc1ccc(F)cc1F (configuration not stated) | 105.9 |
| Cn1cc(CN2CC[C@@H]3[C@@H](CO[C@H]3CNC(=O)c3ccco3)C2)cn1.O=C(O)C(F)(F)F.O=C(O)C(F)(F)F | 86.49 |
